One may read the AC50 as the concentration giving half of the maximal activity seen. In general, IC50 refers to the concentration that inhibits the measured activity by half.

Data on 19 compounds can be found in PubChem BioAssay.

Results filed as inconclusive are left out. Active and inactive are the calls of the source. Unless noted, no cut-off is given here; in the data, nearly all actives have AC50 up to about 30 µM.

Test [1] is described as follows: viability loss in pontine glioma line – cell-based, SU-DIPG-XIII, MIPE4.0, CellTiter-Glo, qHTS, dose response (AID 1347061; cut-off not given, nearly all actives have AC50 up to about 37 µM;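 note: cells exposed to compound for 48 hours before readout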). The note with it: CellTiter-Glo ATP luminescence.
Test [2] is described as follows: viability loss in pontine glioma line – cell-based, JHH-DIPG-1, MIPE4.0, CellTiter-Glo, qHTS, dose response (AID 1347062; cut-off not given, nearly all actives have AC50 up to about 27 µM;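 for AC50: cells exposed to compound for two days before readout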). As to conditions: JHH-DIPG-1 viability, CellTiter-Glo ATP luminescence.
Test [3] in a line: growth inhibition of DIPG cells – cell-based, MIPE5.0 library, qHTS (AID 1347068; cut-off not given, nearly all actives have IC50 up to about 30 µM;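 for IC50: cells exposed to compound for 48 hours before viability readout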). As to conditions: SU-DIPG-XXV viability.
Test [4] can be described thus: viability loss in pontine glioma line – cell-based, SU-DIPG-IV, MIPE4.0, CellTiter-Glo, qHTS, dose response (AID 1347063).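 Note: compound exposure lasted 48 hours before the viability readout.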 The note with it: CellTiter-Glo ATP luminescence. For orientation: In ATP-based viability assays light output follows the ATP content of the culture.
A short description of test [5]: growth inhibition of DIPG cells – cell-based, MIPE4.0 library, CellTiter-Glo luminescence, qHTS (AID 1347066).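 Note: cells exposed to compound for 48 hours before readout.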 As to conditions: SU-DIPG-VI viability, CellTiter-Glo ATP luminescence.
Test [6] can be described thus: viability loss with induced miR-34 in A549 – imaging, A549 dox-inducible miR-34, nuclei and caspase counts, primary screen (AID 1347080;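 active = compounds whose cell count with miR-34 switched on is under 0.7 times the count with it off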). The note with it: A549 miR-34 inducible, Hoechst nuclei count, 48 h.
A short description of test [7]: MELAS cybrid and Rieske KO viability enhancers – cell-based, MELAS cybrids, Rieske KO mouse fibroblasts, CellTiter-Glo, primary screen (AID 1508586;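 active = mean z-score across replicates of 1.96 or higher in either the MELAS or the Rieske mutant cell line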;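 note: z relative to plate mean and SD of compound and empty wells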). The note with it: low glucose.
Test [8] is described as follows: galactose survival enhancers in mitochondrial complex I cybrids – cell-based, galactose medium, ATP luminescence, primary screen (AID 1645843;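 active = z-score of at least 1.8 in each of two replicates, scored against plate mean and spread of sample wells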;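 note: positive z means more ATP and so rescue of galactose-driven cybrid death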). As to conditions: complex I mutant cybrid cells, 72 h, stronger effect = higher value.
Test [9] is described as follows: viability loss in pontine glioma line – cell-based, SU-DIPG-XIII, MIPE5.0, CellTiter-Glo, qHTS, dose response (AID 1347064; cut-off not given, nearly all actives have AC50 up to about 23 µM;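 for AC50: cells exposed to compound for 48 hours before the viability read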). The note with it: CellTiter-Glo ATP luminescence.
Test [10] can be described thus: viability loss in pontine glioma line – cell-based, SU-DIPG-XXV, MIPE5.0, CellTiter-Glo, qHTS, dose response (AID 1347065; cut-off not given, nearly all actives have AC50 up to about 26 µM;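 note: cells exposed to compound for 48 hours before ATP readout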). The note with it: CellTiter-Glo ATP luminescence.
Test [11] is described as follows: JHH-DIPG-1 glioma cell viability, MIPE5.0 library, CellTiter-Glo luminescence, qHTS (AID 1347067; cut-off not given, nearly all actives have AC50 up to about 26 µM;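 note: cells exposed to compound for 48 hours before readout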). The note with it: JHH-DIPG-1 glioma viability, CellTiter-Glo ATP luminescence.
Test [12] can be described thus: chitosan synthesis blockers in C. neoformans – flow cytometry, Cibacron Brilliant Red staining (AID 1347148; call rule not given here;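 note: compound exposure lasted three days at 37 degrees C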). As to conditions: Cryptococcus neoformans chitosan, stronger effect = lower value; at 10 µM unless noted.
Where [13] appears, read: measured here: relative caspase fold change +Dox/-Dox.
Where [14] appears, read: measured here: total cells with miR-34 induction, stronger effect = lower value.
The mark [15] stands for this setting: measured here: total cells without miR-34 induction.
Setting [16] is: MELAS cybrid survival, CellTiter-Glo 48 h, stronger effect = higher value.
The mark [17] stands for this setting: Rieske KO mouse fibroblast survival, CellTiter-Glo 72 h.

On to `CC1(N2CCC(n3c([C@@H]4CCCNC4)nc4ccccc43)CC2)CCCCCCC1`, for which, in test [1], the compound was classed as inactive. Moreover, the half-maximal activity concentration (AC50) in test [2] was 14800 nM (active). Further, the concentration for half-maximal inhibition (IC50) in test [3] was 20900 nM (active).

For `C[C@H]([C@H](O)CCC(C)(C)O)[C@H]1CC[C@@]2(O)C3=CC(=O)[C@@H]4C[C@@H](O)[C@@H](O)C[C@]4(C)[C@H]3CC[C@]12C`, the result in [1], in [2], in [4] and in [5] was inactive.

Regarding `O=[N+]([O-])c1ncc[nH]1`, the compound was called inactive in test [1], in [2], in [4] and in test [5]. Further, the values for the fold change in [6] (stronger effect = lower value) and in [6] (setting [13]) were 0.87 (inactive) and 0.789, respectively. Besides, the cell count in test [6] (setting [14]) came out at 7870; in [6] (setting [15]) it was 9040. Moreover, the z-score in test [7] (setting [16]) is -0.216 (inactive); in test [7] (setting [17]) it was 0.743.

Regarding `c1cc2c(cc1[C@H]1OC[C@H]3[C@@H]1CO[C@@H]3c1ccc3c(c1)OCO3)OCO2`, the outcome in test [2] and in test [5] was inactive.

Consider `C1=C2CCCN[C@H]2[C@@H]2C[C@H]1[C@H]1CCCCN1C2`, for which the result in [1], in test [2], in [4] and in test [5] was inactive. Besides, the fold change was 0.948 (inactive) in test [6] (stronger effect = lower value, cell number ratio, induced over uninduced) and 1.03 in test [6] (setting [13]). For the same compound, the results for the cell count in test [6] (setting [14]) and in test [6] (setting [15]) were 10000 and 10600, respectively. The z-score in [7] (setting [16]) is -0.38 (inactive); in [7] (setting [17]), 0.546.

Regarding `CC(C)N[C@@H]1CCn2c(=O)[nH]c3cccc(c32)[C@H]1O`, the AC50 is 7430 nM (active) in [1], 14800 nM (active) in test [2], 743 nM (active) in test [4] and 23500 nM (active) in test [5].

As to `COc1ccc2c(c1)[C@]13CCCCC1C(C2)N(C)CC3` (some centres undefined), the compound was classed as inactive in test [2], in test [4] and in test [5]. In addition, the fold change was 0.884 (inactive) in test [6] (stronger effect = lower value) and 1.91 in [6] (setting [13]). Further, the cell count stood at 7550 in [6] (setting [14]) and 8540 in test [6] (setting [15]). Moreover, in test [8], the z-score was 0.055 (inactive).

Take `O=C(N[C@@H](COc1ccc2[nH]c(=O)[nH]c2c1)c1ccccc1)c1cccn(Cc2ccc(F)c(F)c2)c1=O`: the call in test [1], in test [9] and in test [3] was inactive. Moreover, the AC50 in [10] is 18600 nM (active); in test [11], 16600 nM (active).

On to `C[C@@]12OC(=O)[C@]1([C@@H](O)[C@@H]1C=CCCC1)NC(=O)[C@@H]2CCCl`, for which the AC50 was 590 nM (active) in [1]; 41.8 nM (active) in [2]; 9.35 nM (active) in test [4]; 14.8 nM (active) in test [9]; 18.6 nM (active) in test [10]; 23.5 nM (active) in [5]. For the same compound, the AC50 in test [11] is 29.5 nM (active).

`CC1=C(CC/C(C)=C/CCC2=CCC(C3=CC(=O)OC3O)OC2O)C(C)(C)CCC1` (centres undefined): the compound was classed as inactive in test [1], in [2], in test [4] and in [5]. Also, in [12], the fold fluorescence is 4.39 [at 120 µM] (inactive).

`C[C@]12CC[C@H]3[C@@H](CCC4=CC(=O)CC[C@@H]43)[C@@H]1CC[C@@H]2OC(=O)CCc1ccccc1`: the result in test [1], in test [2], in test [4], in test [5] and in [3] was inactive.

For `CO[C@H]1CCC(O[C@H]2C[C@H]([C@]3(C)CC[C@]4(C[C@H](O)[C@@H](C)[C@@H]([C@@H](C)/C=C(\C)C(=O)[C@H](C)C[C@H](C)C(=O)O)O4)O3)O[C@]3(O[C@@H]([C@H]4O[C@@](O)(CO)[C@H](C)C[C@@H]4C)C[C@@H]3C)[C@@H]2C)O[C@@H]1C` (some centres undefined), the AC50 in test [1] was 3320 nM (active); in test [2] it was 1480 nM (active); in test [9], 1660 nM (active); in test [10] it was 742 nM (active); in test [5] it was 526 nM (active); in [11], 742 nM (active). Also, in [3], the half-inhibitory concentration (IC50) was 934 nM (active).

`CNC(=O)N1N=C(c2ccc(N)cc2)c2cc3c(cc2CC1C)OCO3` (centres undefined): the call in [2] and in test [5] was inactive.

Take `CCC(=O)OC1CCC2C3CCC4=CC(=O)CC[C@@]4(C)C3CC[C@]12C` (some centres undefined): the outcome in test [2], in test [4] and in [5] was inactive.

With `C[C@](O)(COc1ccc(C#N)cc1)C(=O)Nc1ccc(C#N)c(C(F)(F)F)c1`, the compound was called inactive in test [2], in test [4], in test [9], in test [10], in test [5] and in [3]. The figures for the fold change in test [6] (stronger effect = lower value) and in test [6] (setting [13]) were 0.889 (inactive) and 1.23, respectively. The cell count turned out to be 6840 in [6] (setting [14]) and 7700 in test [6] (setting [15]). The z-score in test [7] (setting [16]) was -0.434 (inactive); in [7] (setting [17]), 0.535.

As for `C=C[C@H]1CN2CCC1C[C@H]2[C@H](O)c1ccnc2ccccc12` (some centres undefined), the concentration at half-maximal activity (AC50) in test [2] is 20900 nM (active). In [5], the compound was classed as inactive.

Take `CCNC(=O)C[C@@H]1N=C(c2ccc(Cl)cc2)c2cc(OC)ccc2-n2c(C)nnc21`: the half-maximal activity concentration (AC50) in test [2] was 7430 nM (active). The call in test [5], in test [11] and in test [3] was inactive.

Regarding `CC(=O)OCC1=C(C(=O)O)N2C(=O)[C@@H](N)[C@@H]2SC1`, the compound was called inactive in test [1] and in test [5].

`CC(C)(C)[C@]1(O)C[C@@H]2OC(=O)C[C@@]23C(=O)O[C@@H]2OC(=O)[C@H](O)C213` (some centres undefined): the compound was called inactive in test [1], in test [2], in test [4] and in [5].
